Records with an inconclusive call do not appear. The source made the active and inactive calls. Unless noted, the call rests on the fitted dose curve; in most records, active means well fitted curve in the direction sought with a large enough effect in the repeat runs; inconclusive means weak or mixed curves; inactive means no such curve, though single readings can be large; an effect the other way counts as inactive or inconclusive.

Experiment [1] in a line: qHTS assay to test for compound auto fluorescence at 535 nm (green) in HEK293 cells (AID 720680). (In general: Quantitative high-throughput screening tests each substance at several concentrations.)
The nature of experiment [2]: qHTS assay to test for compound auto fluorescence at 460 nm (blue) in HEK293 cell free culture (AID 720681). The essentials:
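Blue fluorescence (Ex 405/Em 460 nm, triamterene-equivalent) was read immediately after pin transfer of compound or DMSO into medium (DMEM, 10% FBS) without cells.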

Experiment [3] is described as follows: qHTS assay to test for compound auto fluorescence at 535 nm (green) in HEK293 cell free culture (AID 720682). The essentials: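 Read-out: 485/535 nm fluorescence intensity, calibrated against fluorescein. Medium only (DMEM + 10% FBS, no cells); test compound or DMSO vehicle added by pintool before plate reading.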
Experiment [4] in a line: qHTS assay to test for compound auto fluorescence at 590 nm (red) in HEK293 cell free culture (AID 720683). A digest of the protocol:
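Red-channel autofluorescence of compounds in culture medium (DMEM, 10% FBS), no cells, measured at 540/590 nm. Rose Bengal sodium is the reference fluorophore for equivalence.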

A short description of experiment [5]: qHTS assay to test for compound auto fluorescence at 590 nm (red) in HepG2 cell free culture (AID 720684). The essentials: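 Plate contents were MEM with 10% FBS plus test compound or DMSO, no cells. Fluorescence was recorded with 540 nm excitation and 590 nm emission.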
The nature of experiment [6]: qHTS assay to test for compound auto fluorescence at 460 nm (blue) in HepG2 cell free culture (AID 720685). The essentials:
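Compound (23 nL) or DMSO pinned into cell-free MEM with 10% FBS; blue fluorescence read at 405/460 nm excitation/emission, expressed as auto-fluorescence equivalency to triamterene.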

The nature of experiment [7]: qHTS assay to test for compound auto fluorescence at 535 nm (green) in HepG2 cell free culture (AID 720686).
Experiment [8] can be described thus: qHTS assay to test for compound auto fluorescence at 460 nm (blue) in HepG2 cells (AID 720687). The essentials: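 Blue-channel autofluorescence (Ex/Em 405/460 nm, triamterene-equivalent) was measured after 1 hr compound exposure at 37 C, 5% CO2. Cells were HepG2, plated overnight at 37 C in MEM plus 10% FBS.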
Experiment [9] addresses Glucocorticoid receptor (Homo sapiens) (UniProt P04150). Description: qHTS assay to identify small molecule agonists of the glucocorticoid receptor (GR) signaling pathway (AID 720691; active means well fitted activation curve with a large enough effect in the signal ratio in the repeat runs, not every such curve was filed as active; the % refers to the signal ratio). The essentials: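 GR-bla HeLa cells carrying a GRE-driven beta-lactamase reporter, exposed to compounds for 18 h at 37 C. Reporter activation read as fluorescence after 2 h with LiveBLAzer B/G FRET substrate at room temperature.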

The target is the same in experiment [10]. Description: qHTS assay to identify small molecule antagonists of the glucocorticoid receptor (GR) signaling pathway (AID 720692; active means well fitted inhibition curve with a large enough effect in the signal ratio in the repeat runs, not every such curve was filed as active; the % refers to the signal ratio). A digest of the protocol:
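GR-bla HeLa cells carrying a GRE-driven beta-lactamase reporter received compound after 4 h plating, then dexamethasone (5 nM final). After 18 h at 37C, the FRET substrate was loaded for 2 h at room temperature and fluorescence read.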

Experiment [11] can be described thus: qHTS assay to identify small molecule antagonists of the glucocorticoid receptor (GR) signaling pathway - cell viability counter screen (AID 720693). Further: nearly all actives have a fitted effect of over 55% in size.
The nature of experiment [12]: qHTS assay for identifying genotoxic compounds that show differential cytotoxicity against isogenic chicken DT40 cell lines with known DNA damage response pathways - wild type cell line (AID 743012). Further: nearly all actives have a fitted effect of over 60% in size. Further: potency means the concentration at half of the fitted maximal effect. The essentials: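 Wild-type DT40 cells (300/well) exposed to compounds for 40 hours at 37 C/5% CO2. Viability read by CellTiter-Glo luminescence after 30 min at room temperature.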

The nature of experiment [13]: qHTS assay for identifying genotoxic compounds that show differential cytotoxicity against isogenic chicken DT40 cell lines with known DNA damage response pathways - Rev3 mutant cell line (AID 743014). Further: nearly all actives have a fitted effect of over 55% in size. Further: potency means the concentration at half of the fitted maximal effect.
Experiment [14] in a line: qHTS assay for identifying genotoxic compounds that show differential cytotoxicity against isogenic chicken DT40 cell lines with known DNA damage response pathways - Rad54/Ku70 mutant cell line (AID 743015). Further: nearly all actives have a fitted effect of over 60% in size. Further: potency means the concentration at half of the fitted maximal effect.
Experiment [15] in a line: qHTS assay to identify small molecule antagonists of the androgen receptor (AR) signaling pathway - cell viability counter screen (AID 743033; further: nearly all actives have a fitted effect of over 45% in size).
For experiment [16], the target named is Androgen receptor (Homo sapiens) (UniProt P10275). Description: qHTS assay to identify small molecule antagonists of the androgen receptor (AR) signaling pathway (AID 743035; active means well fitted inhibition curve with a large enough effect in the signal ratio in the repeat runs, not every such curve was filed as active; the % refers to the signal ratio). A digest of the protocol:
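HEK293 cells stably carrying UAS-beta-lactamase reporter, 2,000/well, given compounds plus R1881 agonist and incubated 16 h at 37C. LiveBLAzer B/G FRET substrate then added for 2 h at room temperature before fluorescence reading.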

Experiment [17] has the same target. Put plainly: qHTS assay to identify small molecule agonists of the androgen receptor (AR) signaling pathway (AID 743036; active means well fitted activation curve with a large enough effect in the signal ratio in the repeat runs, with a control signal flat, not every such curve was filed as active; the % refers to the signal ratio). The essentials:
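HEK293 cells stably carrying a UAS-driven beta-lactamase reporter (GeneBLAzer AR-UAS-bla-GripTite) were plated at 2,000 cells/well, rested 4 h at 37C, then exposed to compounds in DMSO for 16 h. LiveBLAzer B/G FRET substrate was added for 2 h at room temperature; fluorescence read.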

Experiment [18] has the same target. Put plainly: qHTS assay to identify small molecule agonists of the androgen receptor (AR) signaling pathway using the MDA cell line (AID 743040; further: nearly all actives have a fitted effect of over 20% in size). The essentials: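 After a 5 h incubation at 37C and 0% CO2, MDA-kb2 reporter cells were dosed with compounds in DMSO and kept 16 h under the same conditions. Luciferase activity was then read as luminescence with ONE-Glo.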

Experiment [19] in a line: qHTS assay to identify small molecule antagonists of the androgen receptor (AR) signaling pathway using the MDA cell line - cell viability counter screen (AID 743041; further: nearly all actives have a fitted effect of over 45% in size). A digest of the protocol: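 R1881-driven MDA-kb2 AR-luc cells, 3,000/well, were dosed with library compounds for 16 h; cell health came from CellTiter-Fluor fluorescence in the reporter wells.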
For experiment [20], the target named is Androgen receptor (Homo sapiens) (UniProt P10275). Description: qHTS assay to identify small molecule antagonists of the androgen receptor (AR) signaling pathway using the MDA cell line (AID 743042; further: nearly all actives have a fitted effect of over 55% in size). A digest of the protocol: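 Antagonist mode: compounds plus R1881 agonist added to MDA-kb2 AR-luc cells, incubated 16 h at 37C. Luciferase reporter luminescence quantified, with multiplexed CellTiter-Fluor readout for cell viability.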
Chain of Androgen receptor (Homo sapiens) (P10275 whole entry, looked up): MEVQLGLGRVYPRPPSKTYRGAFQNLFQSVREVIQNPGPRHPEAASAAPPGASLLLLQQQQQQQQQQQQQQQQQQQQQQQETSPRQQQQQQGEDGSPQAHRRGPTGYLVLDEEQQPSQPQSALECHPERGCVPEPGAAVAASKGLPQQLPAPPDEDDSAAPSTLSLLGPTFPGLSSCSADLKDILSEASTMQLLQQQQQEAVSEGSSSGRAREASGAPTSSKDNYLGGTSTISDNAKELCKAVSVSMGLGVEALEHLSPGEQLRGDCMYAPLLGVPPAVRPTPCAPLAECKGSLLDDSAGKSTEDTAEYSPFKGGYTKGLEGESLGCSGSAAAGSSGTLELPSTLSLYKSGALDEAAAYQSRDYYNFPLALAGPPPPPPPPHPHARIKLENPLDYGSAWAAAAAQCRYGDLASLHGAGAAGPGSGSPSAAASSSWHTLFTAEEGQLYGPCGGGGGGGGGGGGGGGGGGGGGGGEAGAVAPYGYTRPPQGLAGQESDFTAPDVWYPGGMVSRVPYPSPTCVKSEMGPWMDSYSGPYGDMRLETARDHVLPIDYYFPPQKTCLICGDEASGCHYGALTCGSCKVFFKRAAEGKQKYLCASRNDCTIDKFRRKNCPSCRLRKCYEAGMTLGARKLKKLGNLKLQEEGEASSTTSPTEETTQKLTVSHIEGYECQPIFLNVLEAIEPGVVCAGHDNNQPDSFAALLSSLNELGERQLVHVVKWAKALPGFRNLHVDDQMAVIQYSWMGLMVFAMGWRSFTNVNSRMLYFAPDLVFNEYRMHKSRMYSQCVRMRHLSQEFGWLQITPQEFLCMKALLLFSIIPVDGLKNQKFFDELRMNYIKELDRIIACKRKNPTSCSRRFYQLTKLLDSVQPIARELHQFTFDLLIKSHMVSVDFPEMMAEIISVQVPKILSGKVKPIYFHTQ

Chain of Glucocorticoid receptor (Homo sapiens) (P04150 whole entry, looked up): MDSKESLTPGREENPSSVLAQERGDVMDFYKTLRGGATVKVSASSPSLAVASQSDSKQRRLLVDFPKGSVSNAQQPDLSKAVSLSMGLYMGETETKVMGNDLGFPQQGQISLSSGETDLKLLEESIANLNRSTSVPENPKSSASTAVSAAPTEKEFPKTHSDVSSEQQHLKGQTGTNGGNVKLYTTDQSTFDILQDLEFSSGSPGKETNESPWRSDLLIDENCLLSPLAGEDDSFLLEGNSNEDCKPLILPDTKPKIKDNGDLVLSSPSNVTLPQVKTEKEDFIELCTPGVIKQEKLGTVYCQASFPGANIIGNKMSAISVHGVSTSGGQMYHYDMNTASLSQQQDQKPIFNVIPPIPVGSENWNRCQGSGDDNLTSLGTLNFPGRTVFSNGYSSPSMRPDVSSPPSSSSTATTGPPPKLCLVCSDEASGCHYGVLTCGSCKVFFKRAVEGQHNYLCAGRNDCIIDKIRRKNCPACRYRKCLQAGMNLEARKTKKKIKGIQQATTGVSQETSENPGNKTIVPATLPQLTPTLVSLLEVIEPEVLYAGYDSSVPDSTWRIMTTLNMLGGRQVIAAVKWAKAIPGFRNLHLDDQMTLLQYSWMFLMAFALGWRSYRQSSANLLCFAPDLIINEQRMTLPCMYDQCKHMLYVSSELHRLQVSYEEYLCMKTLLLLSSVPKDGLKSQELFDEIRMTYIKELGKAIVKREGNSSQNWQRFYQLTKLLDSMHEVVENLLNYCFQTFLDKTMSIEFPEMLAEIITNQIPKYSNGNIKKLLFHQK

In the case of `CC(=O)OCC(CCn1cnc2cnc(N)nc21)COC(C)=O`, the compound was called inactive in experiment [1], in experiment [2], in [3], in experiment [4], in [5] and in experiment [6]. The compound was called inactive in [7], in experiment [8], in [11], in [16] and in [17]. Moreover, the Potency entry in experiment [9], in [10], in [12], in experiment [13], in [14] and in experiment [15] was “inactive” throughout. The Potency entry in [18], in [19] and in experiment [20] was “inactive” each time.
Regarding `C[C@H]1C[C@@H](O)CC(C)(C)C1`, the result in experiment [1], in experiment [2], in [3], in experiment [4], in experiment [5] and in experiment [6] was inactive. The outcome in experiment [7], in [8] and in experiment [11] was inactive. The Potency result in [9], in [10], in experiment [12], in experiment [13], in experiment [14] and in experiment [15] was “inactive” in each case. Further, in experiment [19], the Potency entry is “inactive”.
As for `CN(C)CCCNCCCN(C)C`, the compound was called inactive in [1], in experiment [2], in experiment [3], in experiment [4], in experiment [5] and in [6]. In addition, the compound was classed as inactive in experiment [7], in experiment [8] and in experiment [11]. The Potency entry in experiment [9], in experiment [10], in experiment [12], in [13], in experiment [14] and in [15] was “inactive” throughout. The Potency entry in experiment [19] is “inactive”.
Consider `O=Cc1cccc([N+](=O)[O-])c1`, for which the compound was called inactive in experiment [1], in [2], in [3], in experiment [4], in [5] and in experiment [6]. In addition, the compound was classed as inactive in experiment [7], in experiment [8] and in [11]. In addition, the Potency result in [9], in experiment [10], in experiment [12], in experiment [13], in [14] and in experiment [15] was “inactive” in each case. Further, the Potency result in [19] was “inactive”.
For `O=C(O)COc1nn(Cc2ccccc2)c2ccccc12`, the compound was called inactive in experiment [1], in experiment [2], in [3], in experiment [4], in experiment [5] and in [6]. For the same compound, the call in experiment [7], in experiment [8], in experiment [11] and in experiment [16] was inactive. Also, the Potency entry in experiment [9], in experiment [10], in experiment [12], in [13], in experiment [14] and in [15] was “inactive” in each case. Also, the Potency entry in [18], in experiment [19] and in [20] was “inactive” in each case.
Turning to `NC(=O)c1ccc(N)cc1`, the call in experiment [1], in [2], in experiment [3], in [4], in experiment [5] and in experiment [6] was inactive. The outcome in experiment [7], in experiment [8] and in experiment [11] was inactive. In addition, the Potency entry in experiment [9], in [10], in [12], in experiment [13], in experiment [14] and in experiment [15] was “inactive” each time. In addition, the Potency entry in experiment [19] was “inactive”.
For `O=C(CCCN1CCC(O)(c2cccc(C(F)(F)F)c2)CC1)c1ccc(F)cc1`, the result in experiment [1], in [2], in experiment [3], in experiment [4], in [5] and in experiment [6] was inactive. Further, the result in experiment [7], in experiment [8] and in experiment [11] was inactive. For the same compound, the Potency result in experiment [9], in experiment [10] and in experiment [15] was “inactive” in each case. Moreover, the Potency is 10.6 µM (active) in [12], 11.9 µM (active) in experiment [13] and 11.9 µM (active) in experiment [14].
Take `O=C1OC(=O)C2CCCCC12` (centres undefined): the compound was called inactive in experiment [1], in experiment [2], in [3], in experiment [4], in [5] and in experiment [6]. The compound was called inactive in [7], in [8] and in [11]. Further, the Potency result in experiment [9], in [10], in experiment [12], in experiment [13], in experiment [14] and in [15] was “inactive” each time. Further, in experiment [19], the Potency entry was “inactive”.
